Measured values as given in PubChem BioAssay.
Active and inactive are the calls of the source. Unless noted, the rule behind the calls is not given here.

Key:
[1] = HepG2 liver cancer cell viability effects, profiling panel, resazurin fluorescence, 24 h, PK04 Diversity Set (AID 1172); details: higher = more signal
[2] = basal S. cerevisiae growth modulation, no modifier, primary screen, OD600, strain BY4716, 24 h, basal condition (AID 1173); details: OD600, 24 h, higher = more signal, called active from +8 up or from −8 down
[3] = MM1S myeloma cell viability, profiling panel, resazurin fluorescence, basal, 24 h, PK04 Diversity Set (AID 1174); details: higher = more signal, called active from +8 up or from −8 down;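 note: MM1S multiple myeloma cell line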
[4] = biological target: Dihydroorotate dehydrogenase (quinone), mitochondrial (Plasmodium falciparum (isolate 3D7)) (UniProt Q08210); assay: PfDHODH enzyme inhibitors, primary screen, biochemical, C-terminal His tag, absorbance 600 nm (AID 1175); details: DCIP absorbance 600 nm, higher = more signal, called active from +8 up or from −8 down;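 note: recombinant parasite enzyme with a five histidine tag at its C terminus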
[5] = P. aeruginosa biofilm formation inhibitors, primary screen, strain PAO1, LB-PBS medium, absorbance 600 nm (AID 1176); details: P. aeruginosa PAO1 growth/biofilm, A600, 12 h; higher = more signal
[6] = S. cerevisiae RM11-1a growth modifiers, primary screen, strain RM11-1a, OD600, basal, 24 h (AID 1177); details: OD600, 24 h, higher = more signal, called active from +8 up or from −8 down;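 note: cultures grown under basal conditions with no added stressor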
[7] = E. coli acrAB mutant growth effects, primary screen, E. coli filamentation inducers, strain DRC39, OD650, 24 h (AID 1178); details: higher = more signal, called active from +8 up or from −8 down;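 note: growth measured as culture turbidity by optical density at 650 nm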
[8] = E. coli acrAB mutant growth effects, primary screen, E. coli filamentation inducers, strain DRC39, OD650, 48 h (AID 1179);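 note: screen aims at cell division blockers that make cells filament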; details: E. coli DRC39 delta-acrAB growth, higher = more signal, called active from +8 up or from −8 down
[9] = RPMI8226 myeloma cell viability, profiling panel, resazurin fluorescence, basal, 24 h, PK04 Diversity Set (AID 1180); details: higher = more signal;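 note: RPMI8826 multiple myeloma cell line at 5000 cells per well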
[10] = biological target: E3 ubiquitin-protein ligase XIAP (Homo sapiens) (UniProt P98170); assay: XIAP binders, primary screen, biophysical, small-molecule microarray, fluorescence 635 nm (AID 1181); details: small-molecule microarray binding, higher = more signal;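 note: score merges 667 nm emission and signal to noise over triplicate slides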
[11] = test system: XIP peptide (Xip251-270) binding; assay: small-molecule binders of XIP peptide, primary screen, biochemical, small-molecule microarray, fluorescence 635/667 nm, 0.1 µg/mL protein (AID 1182); details: fluorescent protein binding, 635 nm, higher = more signal, called active from +8 up or from −8 down
XIP peptide (Xip251-270) = assay: small-molecule binders of XIP peptide, primary screen, biochemical, small-molecule microarray, fluorescence 635/667 nm, 0.5 µg/mL protein (AID 1183); details: small-molecule microarray binding, fluorescence 635 nm; higher = more signal
[12] = Plasmodium falciparum growth inhibition, primary screen, strain 3D7, DAPI fluorescence, 100 nL (AID 1184);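 note: parasites grown inside human red blood cells in medium with human serum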; details: P. falciparum 3D7 growth, 3 d, higher = more signal
[13] = biological target: Homeobox protein Hox-A13 (Mus musculus) (UniProt Q62424); assay: inhibitors of HoxA13-DNA binding, primary screen, biochemical, fluorescence polarization, labeled oligonucleotide (AID 1185); details: 15 min, higher = more signal, called active from +8 up or from −8 down
[14] = inhibitors of hydroxyurea-induced Chk1 phosphorylation, primary screen, imaging, HeLa, phospho-Chk1 antibody, percent positive cells (AID 1186); details: hydroxyurea-induced phospho-Chk1 immunofluorescence imaging, higher = more signal
[15] = inhibitors of hydroxyurea-induced Chk1 phosphorylation, primary screen, imaging, HeLa, phospho-Chk1 nuclear intensity (AID 1187); details: hydroxyurea-induced phospho-Chk1 immunofluorescence imaging, higher = more signal

Dihydroorotate dehydrogenase (quinone), mitochondrial (Plasmodium falciparum (isolate 3D7)), sequence (Q08210 whole entry, looked up): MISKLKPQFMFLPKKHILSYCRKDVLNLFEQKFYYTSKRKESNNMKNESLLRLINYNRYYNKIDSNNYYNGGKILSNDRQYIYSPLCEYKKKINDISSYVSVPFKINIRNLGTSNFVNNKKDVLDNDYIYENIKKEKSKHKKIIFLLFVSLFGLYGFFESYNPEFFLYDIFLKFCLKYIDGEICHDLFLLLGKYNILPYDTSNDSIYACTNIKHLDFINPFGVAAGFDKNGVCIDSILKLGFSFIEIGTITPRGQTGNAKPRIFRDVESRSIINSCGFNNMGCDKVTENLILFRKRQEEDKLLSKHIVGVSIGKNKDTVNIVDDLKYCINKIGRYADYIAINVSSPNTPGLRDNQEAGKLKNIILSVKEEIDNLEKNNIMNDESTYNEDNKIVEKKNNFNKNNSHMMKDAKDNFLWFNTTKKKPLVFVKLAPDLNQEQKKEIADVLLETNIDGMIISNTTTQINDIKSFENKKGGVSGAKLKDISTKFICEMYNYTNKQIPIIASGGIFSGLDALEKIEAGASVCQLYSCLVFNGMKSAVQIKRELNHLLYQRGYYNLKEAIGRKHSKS
E3 ubiquitin-protein ligase XIAP (Homo sapiens), sequence (P98170 whole entry, looked up): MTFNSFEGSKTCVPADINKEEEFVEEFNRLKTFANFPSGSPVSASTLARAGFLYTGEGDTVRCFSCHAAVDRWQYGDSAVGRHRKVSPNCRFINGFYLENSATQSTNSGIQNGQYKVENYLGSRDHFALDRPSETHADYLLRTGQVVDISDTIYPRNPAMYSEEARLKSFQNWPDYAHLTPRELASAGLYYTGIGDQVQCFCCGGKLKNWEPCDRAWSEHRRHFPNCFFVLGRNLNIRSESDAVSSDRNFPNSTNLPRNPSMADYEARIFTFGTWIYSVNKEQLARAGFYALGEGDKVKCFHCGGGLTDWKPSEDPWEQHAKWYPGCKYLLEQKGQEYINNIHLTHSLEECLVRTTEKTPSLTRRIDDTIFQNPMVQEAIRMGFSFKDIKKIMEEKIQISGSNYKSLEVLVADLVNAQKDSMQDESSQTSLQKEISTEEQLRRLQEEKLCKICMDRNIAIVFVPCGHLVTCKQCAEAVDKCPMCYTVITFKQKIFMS
Homeobox protein Hox-A13 (Mus musculus), sequence (Q62424 whole entry, looked up): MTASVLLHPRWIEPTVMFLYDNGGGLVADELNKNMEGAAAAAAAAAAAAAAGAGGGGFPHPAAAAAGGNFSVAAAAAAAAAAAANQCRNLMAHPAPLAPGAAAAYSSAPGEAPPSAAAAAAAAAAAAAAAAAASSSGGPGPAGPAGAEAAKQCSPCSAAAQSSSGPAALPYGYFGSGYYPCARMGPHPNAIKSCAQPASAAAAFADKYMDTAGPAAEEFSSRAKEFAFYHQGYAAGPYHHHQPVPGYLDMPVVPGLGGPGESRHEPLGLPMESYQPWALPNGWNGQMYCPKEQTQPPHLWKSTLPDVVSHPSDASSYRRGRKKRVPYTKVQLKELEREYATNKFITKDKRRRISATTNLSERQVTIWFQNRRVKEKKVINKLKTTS

| Compound | z-score [1] | z-score [2] | z-score [3] | composite z-score [4] | z-score [5] | z-score [6] | z-score [7] | z-score [8] | z-score [9] | composite z-score [10] | composite z-score [11] | composite z-score (XIP peptide (Xip251-270)) | z-score [12] | z-score [13] | z-score [14] | z-score [15] |
| --- | --- | --- | --- | --- | --- | --- | --- | --- | --- | --- | --- | --- | --- | --- | --- | --- |
| C/C=C/[C@H](CCn1cc([C@H](O)c2ccccc2)nn1)[Si](C)(C)c1ccc(OC)cc1 | 0.0881 | -0.289 (inactive) | 0.183 (inactive) | -0.393 (inactive) | 0.626 (inactive) | 0.15 (inactive) | 0.265 (inactive) | -0.0867 (inactive) | -0.187 | -0.0936 | -0.0661 (inactive) | 0.634 | 1.03 | -5.59 (inactive) | -0.131 (inactive) | -0.28 (inactive) |
| COCCOC(=O)N1C(=O)[C@@]2(c3cc(C#Cc4ccc(OC)cc4)ccc31)[C@H](c1ccc(O)cc1)N1[C@H](c3ccccc3)[C@H](c3ccccc3)OC(=O)[C@H]1[C@@H]2C(=O)N1CCN(c2ncccn2)CC1 | 0.202 | 1.03 (inactive) | 0.292 (inactive) | 0.0094 (inactive) | 0.173 (inactive) | 1.75 (inactive) | 0.307 (inactive) | -0.0695 (inactive) | 0.138 | -0.224 | 0.164 (inactive) | 0.596 | -1.86 | -0.821 (inactive) | 0.187 (inactive) | 0.302 (inactive) |
| CCCCCCCCCCC(O)C1C=CC2C(=O)N(c3ccccc3)C(=O)C2N1Nc1ccc([N+](=O)[O-])cc1 (stereo not given) | -0.573 | 0.673 (inactive) | -0.0843 (inactive) | -0.838 (inactive) | 0.285 (inactive) | 0.0401 (inactive) | -0.552 (inactive) | 0.0458 (inactive) | -1.11 | -0.126 | 0.812 (inactive) | 0.801 | -0.338 | -2.71 (inactive) | 0.346 (inactive) | -0.444 (inactive) |
| C=CC[C@@]1(C(=O)NCCN2CCOCC2)N=C(c2ccc(OCCCO)cc2)O[C@@H]1c1ccccc1CN=[N+]=[N-] | -0.0014 | -1.4 (inactive) | 0.331 (inactive) | 0.45 (inactive) | 0.466 (inactive) | -0.425 (inactive) | 0.677 (inactive) | -0.498 (inactive) | -0.354 | 0.272 | 1.21 (inactive) | 0.818 | -2.13 | -1.05 (inactive) | -0.336 (inactive) | -0.254 (inactive) |
| CCCNC(=O)[C@@]1(C)c2ccccc2C(=O)N(Cc2ccc(OC(F)(F)F)cc2)[C@H]1c1ccc(CO)cc1 | -0.0818 | -0.0169 (inactive) | -0.0521 (inactive) | 0.263 (inactive) | 0.251 (inactive) | -0.277 (inactive) | 0.484 (inactive) | 1.28 (inactive) | 0.325 | -0.0599 | 0.689 (inactive) | 0.794 | -0.775 | -3.32 (inactive) | -0.374 (inactive) | -0.473 (inactive) |
| COC(=O)[C@@]1(Cc2ccc(OC)cc2)[C@H]2c3cc(C(=O)N4CCCC4)n(CCN4CCOCC4)c3C[C@H]2CN1C(=O)c1ccccc1 | 0.142 | 0.642 (inactive) | -0.0281 (inactive) | -1.33 (inactive) | 0.231 (inactive) | 0.48 (inactive) | 0.0378 (inactive) | 0.484 (inactive) | 0.639 | 0.0305 | 1.11 (inactive) | 0.0956 | -1.17 | -5.18 (inactive) | 0.778 (inactive) | 0.485 (inactive) |
| COC(=O)[C@@]1(Cc2ccc(F)cc2)[C@H]2c3cc(C(=O)N(C)C)n(Cc4ccccn4)c3C[C@H]2CN1C(=O)c1ccccc1 | 1.15 | 0.0864 (inactive) | 0.548 (inactive) | -0.171 (inactive) | -0.126 (inactive) | -0.319 (inactive) | -0.389 (inactive) | -0.42 (inactive) | 0.35 | 0.332 | -0.0593 (inactive) | 0.352 | -0.393 | -5.64 (inactive) | 0.412 (inactive) | 0.427 (inactive) |
| COC(=O)c1c2oc(c1C(=O)OC)C(=O)N[C@H](Cc1ccccc1)Cn1nncc1C1(CCCCC1)NC(=O)N[C@H](CO)CC2 | 1.09 | 0.916 (inactive) | 2.4 (inactive) | 0.112 (inactive) | 1.27 (inactive) | 0.416 (inactive) | 0.157 (inactive) | 0.402 (inactive) | 2.19 | 0.0859 | 0.152 (inactive) | -0.0356 | 1.06 | -2.22 (inactive) | -0.971 (inactive) | -0.939 (inactive) |
| [N-]=[N+]=NCc1ccccc1C[C@]1(C(=O)NCC(O)CO)COC(c2ccc(OCCCO)cc2)=N1 (stereo not given in full) | 0.0117 | -1.46 (inactive) | -2.31 (inactive) | 0.0291 (inactive) | 0.19 (inactive) | -0.325 (inactive) | -0.0949 (inactive) | 0.0564 (inactive) | -0.902 | -0.163 | 0.54 (inactive) | 0.376 | -2.04 | -4.94 (inactive) | -0.0874 (inactive) | -0.341 (inactive) |
| C=CCNC(=O)[C@@H]1[C@H]2C(=O)O[C@H](c3ccccc3)[C@H](c3ccccc3)N2[C@H](c2ccccc2OCCO)[C@@]12C(=O)N(C(=O)OCCOC)c1ccc(C#CCC(C(=O)OC)C(=O)OC)cc12 | 0.865 | 2.2 (inactive) | -1.69 (inactive) | -2.24 (inactive) | 3.54 (inactive) | 1.62 (inactive) | 0.275 (inactive) | -0.418 (inactive) | -0.11 | 0.666 | 2.28 (inactive) | 0.878 | -2.14 | -0.757 (inactive) | 0.071 (inactive) | 0.361 (inactive) |
